Here are results for 53 compounds from ChEMBL document CHEMBL3988442, “University of Dundee, Small-Polar-MMV Screening Library” (2021).

SMILES strings stand for the structures. In all, about 48,000 compounds went through this assay and about 13,000 (27%) showed an effect of 50% or more. This is one part of the list.

This experiment deals with Wolbachia pipientis. Description: Anti-Wolbachia Cell-Based Screen. Format: functional. Further details: scale not given: in the data most compounds retested in dose-response had high values. The conditions noted are these: 5 µM.
Turning to `Cc1ncc(S(C)(=O)=O)c(N2CCCCCC2)n1`, the “Percent Effect” value was 3.738%.

For `CO[C@@H]1CN(c2ccccc2)S(=O)(=O)[C@@]12CCN(S(C)(=O)=O)C2`, the “Percent Effect” value turned out to be 80.67%.

For the compound `CCn1ccnc1CN1CCN(c2ncnc3ccsc23)CC1`, the “Percent Effect” value is on record as 18.95%.

Take `O=C1CCC2(CCN(Cc3cc(F)cc(F)c3)CC2)CN1CCO`: the “Percent Effect” value was -11.07%.

Turning to `O=C(NCCNc1cnccn1)NCC1CCS(=O)(=O)C1` (stereo not drawn), the “Percent Effect” value is listed as -2.4%.

As to `CC(c1nc(C2CC2)no1)N1CCN(Cc2ccccc2F)CC1` (stereo not drawn), the “Percent Effect” value is 3.653%.

With `O=C(NCCCn1cccn1)C1(c2ccc(F)cc2)CC1`, the “Percent Effect” value is -8.161%.

On to `CN1CC(=O)N(c2cccc(F)c2)CC12CCN(Cc1cccnc1)C2.O=C(O)C(F)(F)F.O=C(O)C(F)(F)F.O=C(O)C(F)(F)F` (stereo not drawn), for which the “Percent Effect” value is -7.08%.

On to `Cc1noc(C)c1CC(=O)N1CCCC(n2ccnc2C)C1` (stereo not drawn), for which the “Percent Effect” value is 104.6%.

As to `O=C1NCC(CN2CCc3onc(-c4ccc(C(F)(F)F)cc4)c3C2)O1` (stereo not drawn), the “Percent Effect” value is 4.598%.

For `Cc1cnn(CC2CCCN2CCc2nc3ccccc3c(=O)[nH]2)c1` (stereo not drawn), the “Percent Effect” value turned out to be -0.3603%.

Consider `CC(=O)N1CCN(C(=O)CNc2c(C)cccc2OC(F)F)CC1`, for which the “Percent Effect” value is given as -9.064%.

`O=C(NCc1cc(=O)n2c(n1)CN(CC1CC1)CCC2)c1ccsc1.O=C(O)C(F)(F)F`: the “Percent Effect” value stood at 88.56%.

Turning to `CC(=O)N(Cc1ccc(NCc2cnn(C(C)(C)C)c2)cc1)C(C)C`, the “Percent Effect” value is listed as 111.1%.

For the compound `Cc1nnc(N2C[C@H](OCC3CCCC3)[C@H]3OCCC[C@H]32)s1.O=C(O)C(F)(F)F`, the “Percent Effect” value was -7.444%.

On to `CCCc1cc(C(=O)N2CCCC2c2cccnc2)[nH]n1` (stereo not drawn), for which the “Percent Effect” value is given as 15.07%.

On to `CCCn1nc2c(cc1=O)CN(Cc1cc(C)on1)CC2`, for which the “Percent Effect” value is reported as -1.057%.

As for `Cc1cc2[nH]cc(C(=O)N3CCCCC3c3ccc(F)cc3)c(=O)n2n1` (stereo not drawn), the “Percent Effect” value is on record as -0.32%.

For `Cc1cc(SC(C)(C)C)ccc1NCC(=O)NC(N)=O`, the “Percent Effect” value is 1.645%.

Regarding `CC(C(=O)N(Cc1ccc(C#N)cc1)CC(F)(F)F)S(C)(=O)=O` (stereo not drawn), the “Percent Effect” value is -0.5778%.

Regarding `COCC(=O)N(C)Cc1nc(N2CCCC2)ncc1-c1ccncc1.Cl`, the “Percent Effect” value is listed as 87.58%.

`CCOCCOC(C)C(=O)Nc1ccc2ccn(CCN(C)C)c2c1` (stereo not drawn): the “Percent Effect” value is 3.941%.

Take `Cc1ccc(C(=O)N2CCC3(CCN(Cc4ccccn4)C3=O)C2)cn1` (stereo not drawn): the “Percent Effect” value is 76.19%.

For `CN(Cc1ccc(-n2cccn2)cc1)C[C@@H]1CCCN2CCCC[C@H]12`, the “Percent Effect” value is 18.72%.

Regarding `COc1cccc(-c2cnc3n2CCC32CCN(S(C)(=O)=O)CC2)c1`, the “Percent Effect” value is on record as -9.63%.

For the compound `O=C(COCc1nc(-c2ccncc2)no1)N1CCCC1`, the “Percent Effect” value is recorded as -11.18%.

On to `O=C(CN(Cc1cccs1)C1CCS(=O)(=O)C1)NCC1CCCCC1` (stereo not drawn), for which the “Percent Effect” value is listed as 2.941%.

Consider `NC(=O)NCC(=O)N1CCC2(CC1)c1ccccc1CC2O` (stereo not drawn), for which the “Percent Effect” value was -7.297%.

`O=c1[nH]c(CN2CCOC(Cn3cccn3)C2)nc2ccccc12` (stereo not drawn): the “Percent Effect” value was determined as 108.3%.

As to `CN1CCN(c2nc(O)cc(Cc3ccccc3F)n2)CC1`, the “Percent Effect” value was determined as 156.6%.

In the case of `Cc1nnc(CN(C)CC2CCCN2c2cccnn2)o1` (stereo not drawn), the “Percent Effect” value is recorded as -3.082%.

With `CC(=O)NCCC(=O)NCc1ccc(Br)cc1Cl`, the “Percent Effect” value is given as -2.805%.

As for `NC(=O)c1cccc2nc([C@H]3CCN(Cc4ccccc4F)C3)[nH]c12`, the “Percent Effect” value amounted to 1.754%.

Regarding `CCOc1cncc(N2CCCC2c2nnc3n2CCCCC3)n1` (stereo not drawn), the “Percent Effect” value was 129.6%.

As for `O=C(NCc1ccco1)[C@@H]1CC[C@@H]2[C@@H](CCN2CC2CC2)O1.O=C(O)C(F)(F)F`, the “Percent Effect” value was found to be -3.769%.

Consider `Cc1nnc(C(C)N2CCN(Cc3noc(C(C)(C)C)n3)CC2)o1` (stereo not drawn), for which the “Percent Effect” value was found to be 6.078%.

On to `Cc1ccc(CC(=O)NCCCNS(C)(=O)=O)cc1`, for which the “Percent Effect” value is reported as 4.317%.

Take `c1cnn(CCNCCCOc2ccc3c(c2)OCO3)c1`: the “Percent Effect” value was -9.966%.

For the compound `Cc1cccnc1[C@H](C)NC(=O)c1cccc(CC2CCNCC2)c1`, the “Percent Effect” value was -20.86%.

Take `CCN(C(=O)CN(C)C(c1cccc(F)c1)c1ccccn1)C1CC1` (stereo not drawn): the “Percent Effect” value was 13.51%.

For the compound `CCC[C@H]1CN(C(=O)c2cc(-c3cccs3)n(C)n2)C[C@@H]1N`, the “Percent Effect” value is on record as 106.1%.

In the case of `CCn1c(CN(C)C(=O)c2ccc(OC)nc2)nc2ccccc21`, the “Percent Effect” value turned out to be -6.401%.

`CN(C)CCN1CCO[C@H]2CN(C(=O)C3CCOCC3)C[C@H]21`: the “Percent Effect” value is reported as -13.47%.

As to `c1csc(SCC2CN=C(N3CCOCC3)S2)c1` (stereo not drawn), the “Percent Effect” value is listed as -10.18%.

Consider `CSCCC(NC(N)=O)C(=O)Nc1ccc(-n2cccn2)nc1` (stereo not drawn), for which the “Percent Effect” value is recorded as -4.081%.

Regarding `COc1cc(N2CCCC(c3ncc[nH]3)C2)ncn1` (stereo not drawn), the “Percent Effect” value is -14.93%.

Turning to `Cc1cc(C)c(CNC(=O)N2CCCC2c2cc(C)on2)c(=O)[nH]1` (stereo not drawn), the “Percent Effect” value stood at 104.6%.

In the case of `COCC(=O)N1CCC(C(=O)N(C)CCCc2nccn2C)CC1`, the “Percent Effect” value was -11.58%.

As to `COCCN1C(=O)CCC12CCN(c1ncc(F)cn1)CC2.O=C(O)C(F)(F)F`, the “Percent Effect” value was found to be 4.325%.

With `CO[C@H]1CN(C(=O)c2ccc(-c3ccccc3)[nH]2)CC[C@H]1N`, the “Percent Effect” value stood at 104.8%.

Regarding `CC(C)N(Cc1ccc(C#N)cc1)Cc1nnsc1Cl`, the “Percent Effect” value is reported as -0.2197%.

`O=C(O)c1ccc2[nH]cc(CN3CCOCC3)c2c1`: the “Percent Effect” value is given as -9.058%.

With `CC(Cn1cccn1)NC(=O)NCCCN1CCc2ccccc2C1` (stereo not drawn), the “Percent Effect” value came out at -5.201%.
